The text below walks through data of PubChem BioAssay AID1730 (National Center for Advancing Translational Sciences (NCATS), 2009).

Inconclusive results are not listed. Calls of active or inactive are those of the source. Calls come from the whole dose curve; as a rule, active = well fitted inhibition curve with a large enough effect; inconclusive = small, poorly fitted or top-dose-only effect; inactive = no such curve, though single readings can be large or run the other way.

This assay can be described thus: Counterscreen Assay for Inhibitors of the ERK Signaling Pathway using a Homogeneous Screening Assay. An excerpt:
qHTS Assay for Inhibitors of the ERK Signaling Pathway using a Homogeneous Screening Assay
NIH Chemical Genomics Center [NCGC]
NIH Molecular Libraries Screening Centers Network [MLSCN]
Assay Submitter (PI): Dr. Wei Zheng, NCGC/NIH
The Ras/extracellular-signal-regulated kinase (ERK) mitogen activated protein (MAP) kinase signaling pathway (ERK1/2 cascade) plays is a key role in transmitting signals from the cell surface to the nucleus (Nishida and Gotoh 1993; Chang and Karin, 2001). The cascade is initiated by the small G-protein Ras, which recruits Raf […], where activation occurs. Alternatively, this pathway can be activated by elevating intracellular cAMP.
Activation of the ERK pathway is essential in increased cell division and cell survival. Sustained and constitutive activation of the ERK pathway, however, has been linked to uncontrolled cell proliferation, increased cell survival, and tumor progression. Thus, the ERK has been as an attractive target for cancer chemotherapy in the past few years (Sebolt-Leopold and Herrera, 2004). […]
Biotinylated rabbit IgG was used to perform a counter-screen in the context of an AlphaScreen assay kit provided by PerkinElmer. […] AC50 values were determined from concentration-response data modeled with the standard Hill equation. […]
(10) Detect the assay plate in an EnVision plate reader (PerkinElmer) using the AlphaScreen detection mode. […]

On to `CCN1C(=O)NC(=O)/C(=C/c2cc(C)n(-c3sc(C)c(C)c3C#N)c2C)C1=O`, for which the result was inactive.

As to `O=C1NC(=O)C(=Cc2ccccc2Oc2ccc(F)cc2)C(=O)N1`, the result was inactive.
